Targets with a hit are over-represented here; the source holds about 7,900 in all. About 0.6% of all pairs of compound and target were hits. Unmarked numbers belong to inactive results.

Here are results for 20 targets from the supplement of paper PMC10849652.

Chain of UniProt P36406 (P36406 whole entry, looked up): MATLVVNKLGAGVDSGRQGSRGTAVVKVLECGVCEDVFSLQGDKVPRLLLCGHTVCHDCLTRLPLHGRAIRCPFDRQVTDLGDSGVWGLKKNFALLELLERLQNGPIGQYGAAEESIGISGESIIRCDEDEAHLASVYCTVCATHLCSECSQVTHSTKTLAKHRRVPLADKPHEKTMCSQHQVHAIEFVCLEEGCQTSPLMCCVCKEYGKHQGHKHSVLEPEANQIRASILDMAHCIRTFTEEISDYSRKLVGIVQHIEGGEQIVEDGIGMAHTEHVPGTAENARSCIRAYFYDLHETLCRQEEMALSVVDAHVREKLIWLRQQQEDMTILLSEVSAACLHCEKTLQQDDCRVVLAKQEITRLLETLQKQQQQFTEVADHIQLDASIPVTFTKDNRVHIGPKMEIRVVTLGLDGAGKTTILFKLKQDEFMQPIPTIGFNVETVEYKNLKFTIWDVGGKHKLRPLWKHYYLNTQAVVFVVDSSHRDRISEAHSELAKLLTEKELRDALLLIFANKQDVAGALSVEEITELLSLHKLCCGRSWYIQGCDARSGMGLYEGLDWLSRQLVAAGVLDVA
Chain of UniProt P61960 (P61960 whole entry, looked up): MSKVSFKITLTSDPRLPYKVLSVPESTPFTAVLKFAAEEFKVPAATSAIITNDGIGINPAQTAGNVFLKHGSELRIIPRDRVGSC
Chain of UniProt Q9HCN3 (Q9HCN3 whole entry, looked up): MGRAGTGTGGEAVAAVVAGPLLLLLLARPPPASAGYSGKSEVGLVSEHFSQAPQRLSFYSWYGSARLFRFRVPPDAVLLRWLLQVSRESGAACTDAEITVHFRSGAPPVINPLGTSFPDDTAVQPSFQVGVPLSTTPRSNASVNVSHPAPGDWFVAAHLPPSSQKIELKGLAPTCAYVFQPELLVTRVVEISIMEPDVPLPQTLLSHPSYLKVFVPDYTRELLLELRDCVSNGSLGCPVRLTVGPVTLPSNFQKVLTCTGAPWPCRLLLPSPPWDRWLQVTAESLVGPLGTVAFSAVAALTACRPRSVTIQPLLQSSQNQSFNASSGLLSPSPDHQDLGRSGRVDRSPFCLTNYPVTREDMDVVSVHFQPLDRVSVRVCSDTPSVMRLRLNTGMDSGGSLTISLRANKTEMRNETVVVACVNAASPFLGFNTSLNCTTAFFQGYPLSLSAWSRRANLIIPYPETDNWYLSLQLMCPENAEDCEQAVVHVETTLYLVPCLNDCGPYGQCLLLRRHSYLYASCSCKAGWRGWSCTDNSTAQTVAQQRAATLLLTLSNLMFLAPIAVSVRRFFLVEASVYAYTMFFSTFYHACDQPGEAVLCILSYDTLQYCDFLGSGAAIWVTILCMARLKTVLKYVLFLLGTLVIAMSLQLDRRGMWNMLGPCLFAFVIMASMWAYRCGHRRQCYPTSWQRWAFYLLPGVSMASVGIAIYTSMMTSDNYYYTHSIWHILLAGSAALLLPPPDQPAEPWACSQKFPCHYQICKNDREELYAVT
Chain of UniProt Q8NE00 (Q8NE00 whole entry, looked up): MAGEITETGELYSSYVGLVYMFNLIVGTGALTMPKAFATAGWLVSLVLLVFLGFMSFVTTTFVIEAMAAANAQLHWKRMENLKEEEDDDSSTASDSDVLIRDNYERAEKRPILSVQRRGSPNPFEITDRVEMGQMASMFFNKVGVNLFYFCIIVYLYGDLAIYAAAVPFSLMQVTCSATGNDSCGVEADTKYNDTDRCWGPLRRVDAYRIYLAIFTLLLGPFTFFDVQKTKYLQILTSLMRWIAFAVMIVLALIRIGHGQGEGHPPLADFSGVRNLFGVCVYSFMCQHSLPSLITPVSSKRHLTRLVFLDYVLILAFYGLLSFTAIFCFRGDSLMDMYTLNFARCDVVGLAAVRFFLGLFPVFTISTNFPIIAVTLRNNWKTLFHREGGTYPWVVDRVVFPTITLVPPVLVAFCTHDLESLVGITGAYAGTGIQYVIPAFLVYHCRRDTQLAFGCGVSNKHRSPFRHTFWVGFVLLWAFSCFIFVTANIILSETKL
Chain of UniProt P57081 (P57081 whole entry, looked up): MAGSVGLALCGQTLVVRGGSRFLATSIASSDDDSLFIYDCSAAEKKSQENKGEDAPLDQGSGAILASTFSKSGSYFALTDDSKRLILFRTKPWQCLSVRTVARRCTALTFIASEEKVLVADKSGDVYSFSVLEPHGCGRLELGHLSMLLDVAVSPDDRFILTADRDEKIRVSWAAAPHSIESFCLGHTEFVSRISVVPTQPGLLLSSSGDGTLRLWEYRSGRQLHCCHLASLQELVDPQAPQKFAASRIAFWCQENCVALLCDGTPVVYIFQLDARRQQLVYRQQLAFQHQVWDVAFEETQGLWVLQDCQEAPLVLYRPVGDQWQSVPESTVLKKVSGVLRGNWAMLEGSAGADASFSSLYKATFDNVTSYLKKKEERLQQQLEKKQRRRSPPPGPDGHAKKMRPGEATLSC
Chain of UniProt Q5TAX3 (Q5TAX3 whole entry, looked up): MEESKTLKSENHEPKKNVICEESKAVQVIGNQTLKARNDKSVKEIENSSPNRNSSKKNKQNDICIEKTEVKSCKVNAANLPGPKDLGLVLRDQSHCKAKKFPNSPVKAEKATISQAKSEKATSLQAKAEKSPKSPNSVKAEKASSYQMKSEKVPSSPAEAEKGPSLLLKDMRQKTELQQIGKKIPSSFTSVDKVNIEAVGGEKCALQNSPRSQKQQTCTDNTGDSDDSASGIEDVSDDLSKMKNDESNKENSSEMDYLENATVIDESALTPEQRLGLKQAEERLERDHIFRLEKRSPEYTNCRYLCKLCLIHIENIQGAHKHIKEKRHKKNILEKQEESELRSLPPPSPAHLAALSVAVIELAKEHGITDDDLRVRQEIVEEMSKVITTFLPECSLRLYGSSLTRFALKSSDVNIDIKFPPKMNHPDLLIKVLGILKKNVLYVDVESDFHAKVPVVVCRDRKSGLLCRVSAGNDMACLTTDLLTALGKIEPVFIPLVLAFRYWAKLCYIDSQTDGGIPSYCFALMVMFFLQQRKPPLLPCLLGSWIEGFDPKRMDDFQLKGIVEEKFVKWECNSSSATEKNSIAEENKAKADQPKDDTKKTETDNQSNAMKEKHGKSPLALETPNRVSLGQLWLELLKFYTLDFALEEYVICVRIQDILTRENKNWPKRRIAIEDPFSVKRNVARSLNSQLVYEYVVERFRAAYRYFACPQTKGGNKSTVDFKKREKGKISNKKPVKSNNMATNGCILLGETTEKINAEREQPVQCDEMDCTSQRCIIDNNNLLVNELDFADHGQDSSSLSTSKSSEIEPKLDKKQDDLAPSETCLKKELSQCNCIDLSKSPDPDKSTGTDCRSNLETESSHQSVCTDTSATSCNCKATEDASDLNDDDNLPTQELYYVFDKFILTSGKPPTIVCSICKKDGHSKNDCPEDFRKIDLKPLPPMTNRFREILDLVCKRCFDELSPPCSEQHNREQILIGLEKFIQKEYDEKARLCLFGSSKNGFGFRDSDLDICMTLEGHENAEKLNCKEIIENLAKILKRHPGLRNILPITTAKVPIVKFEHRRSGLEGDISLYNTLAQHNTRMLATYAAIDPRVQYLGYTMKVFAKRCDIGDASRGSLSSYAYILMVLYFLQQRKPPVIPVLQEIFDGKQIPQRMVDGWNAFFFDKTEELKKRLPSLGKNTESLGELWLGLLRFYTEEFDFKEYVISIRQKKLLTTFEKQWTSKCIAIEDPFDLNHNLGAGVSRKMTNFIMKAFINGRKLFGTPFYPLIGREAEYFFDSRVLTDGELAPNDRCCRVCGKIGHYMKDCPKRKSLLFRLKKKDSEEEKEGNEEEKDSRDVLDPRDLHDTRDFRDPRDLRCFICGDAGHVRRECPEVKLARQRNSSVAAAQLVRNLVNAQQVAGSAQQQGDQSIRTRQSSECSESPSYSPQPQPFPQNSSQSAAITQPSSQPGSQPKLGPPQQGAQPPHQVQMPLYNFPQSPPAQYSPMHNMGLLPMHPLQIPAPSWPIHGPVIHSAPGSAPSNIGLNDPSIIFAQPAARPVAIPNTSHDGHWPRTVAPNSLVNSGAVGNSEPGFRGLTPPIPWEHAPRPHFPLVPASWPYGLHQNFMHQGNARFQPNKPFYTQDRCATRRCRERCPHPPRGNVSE
Chain of UniProt Q16881 (Q16881 whole entry, looked up): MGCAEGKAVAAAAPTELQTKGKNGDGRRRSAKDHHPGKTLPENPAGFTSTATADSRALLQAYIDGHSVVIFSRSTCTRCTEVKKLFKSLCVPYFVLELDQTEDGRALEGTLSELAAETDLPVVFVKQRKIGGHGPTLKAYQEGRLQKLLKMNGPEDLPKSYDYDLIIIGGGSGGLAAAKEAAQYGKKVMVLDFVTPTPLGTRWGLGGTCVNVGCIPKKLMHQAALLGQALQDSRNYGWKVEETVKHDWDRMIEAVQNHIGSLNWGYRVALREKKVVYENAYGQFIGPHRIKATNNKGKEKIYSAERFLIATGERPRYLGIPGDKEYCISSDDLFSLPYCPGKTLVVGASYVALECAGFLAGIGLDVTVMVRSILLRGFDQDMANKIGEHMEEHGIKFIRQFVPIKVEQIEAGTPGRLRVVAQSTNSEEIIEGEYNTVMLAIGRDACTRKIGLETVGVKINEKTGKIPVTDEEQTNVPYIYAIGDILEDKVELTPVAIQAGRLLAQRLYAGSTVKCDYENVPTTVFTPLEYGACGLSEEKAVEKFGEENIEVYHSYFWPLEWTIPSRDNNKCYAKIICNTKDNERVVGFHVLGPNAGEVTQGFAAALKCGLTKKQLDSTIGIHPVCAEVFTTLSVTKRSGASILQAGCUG
Chain of UniProt Q5VZI3 (Q5VZI3 whole entry, looked up): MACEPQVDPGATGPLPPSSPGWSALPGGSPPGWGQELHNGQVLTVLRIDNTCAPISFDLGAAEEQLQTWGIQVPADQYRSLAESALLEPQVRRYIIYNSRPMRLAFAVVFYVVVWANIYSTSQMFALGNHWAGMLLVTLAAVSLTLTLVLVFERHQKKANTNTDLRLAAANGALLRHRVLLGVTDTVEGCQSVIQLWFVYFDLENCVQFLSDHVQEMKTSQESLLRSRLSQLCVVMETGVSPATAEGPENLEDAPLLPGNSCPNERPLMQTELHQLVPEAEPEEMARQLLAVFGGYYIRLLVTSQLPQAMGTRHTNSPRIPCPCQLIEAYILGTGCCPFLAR

Compound in this assay: CS(=O)(=O)N1CCN(Cc2cc3nc(-c4cccc5[nH]ncc45)nc(N4CCOCC4)c3s2)CC1 [pictilisib]
Description: log2 fold change, soluble protein after heating vs DMSO (PISA); higher = thermal stabilisation; K562 cells, 10 uM, 30 min; active = over 0.2 and 3.5 SD of the protein, either way, in both replicates (recomputed). An outline of the steps:
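K562 cells at 2×10^6 cells/mL were exposed to 10 μM compound for 30 min, then aliquots were heated for 3 min across 48°C-58°C, pooled, and extracted in PBS containing 0.5% NP-40 at 4°C. The supernatant after 21,000xg for 90 min was taken as soluble protein and measured by TMTpro 16plex LC-MS/MS with channel sums equalised. Thermal stability is reported relative to control samples, with values from duplicates. Fold changes are given on a log2 scale.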
Consider TSPAN13 (UniProt O95857), for which the log2 fold change is 0.053. On to TOM1 (UniProt O60784), for which the log2 fold change is 0.171. In the case of TMEM41A (UniProt Q96HV5) it was -0.047; in that of TMEM104 (UniProt Q8NE00), -0.341; in that of UBXN8 (UniProt O00124), -0.002. Consider TMEM219 (UniProt Q86XT9), for which the log2 fold change was -0.277. Consider UBAP2L (UniProt F8W726), for which the log2 fold change is 0.078.

Regarding WARS1 (UniProt G3V277), the log2 fold change was 0.095.

Regarding UBE2D1 (UniProt P51668), the log2 fold change is 0.021. On to TMEM268 isoform 3 (UniProt Q5VZI3), for which the log2 fold change is -0.088. On to TVP23C (UniProt Q96ET8), for which the log2 fold change was -0.029.

On to VWA3B isoform 6 (UniProt Q502W6), for which the log2 fold change is 0.118.

In the case of XIAP (UniProt P98170), the log2 fold change was 0.054. The same measure for TXNRD1 isoform 7 (UniProt Q16881): 0.037. The same measure for UFM1 isoform 2 (UniProt P61960): -0.062; for TMEM8A (UniProt Q9HCN3): 0.121; for TUT4 (UniProt Q5TAX3): 0.009.

For the target TRIM23 (UniProt P36406), the log2 fold change is 0.204. For WDR4 isoform 3 (UniProt P57081), the log2 fold change is 0.359. Regarding UBE2J2 isoform 3 (UniProt Q8N2K1), the log2 fold change was -0.145.
